# From PubChem BioAssay (NCI)
# The panel holds about 79,000 compounds, 15% with a hit somewhere; the sample as a whole holds those more often. Values without a mark were called inactive. The source made the active and inactive calls. Cut-off read from the data, not from the text of the source: active = growth inhibition above about 70%; inactive = the rest.
# How the values were obtained:
# [1] = NCI Yeast Anticancer Drug Screen. Data for the rad52 strain (AID 147);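 note: 0% = growth of vehicle-treated control cultures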; settings: S. cerevisiae rad52 mutant growth inhibition, active compounds read high
# How it was run: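 DNA repair-defective yeast; compound exposure; growth scored against vehicle controls.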
# [2] = NCI Yeast Anticancer Drug Screen. Data for the wt1 strain (AID 149);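 note: 0% = growth of vehicle-treated wt1 cultures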; settings: S. cerevisiae wt1 strain (SPY 50644) growth inhibition, active compounds read high
# How it was run: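 Vehicle-normalised growth inhibition; strain wt1; compound exposure.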
# [3] = NCI Yeast Anticancer Drug Screen. Data for the rad50EPP+ strain (AID 151);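 note: 0% = growth of vehicle-treated control cultures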; settings: S. cerevisiae rad50 mutant strain, active compounds read high
# How it was run: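 rad50EPP+ yeast treated with test compounds. Readout: growth vs vehicle control.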
# [4] = NCI Yeast Anticancer Drug Screen. Data for the mgt1 strain (AID 153); settings: S. cerevisiae mgt1 mutant growth inhibition, active compounds read high
# How it was run: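 Growth inhibition relative to vehicle controls was scored for the mgt1 yeast strain after compound exposure.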
# [5] = NCI Yeast Anticancer Drug Screen. Data for the rad50 strain (AID 155);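 note: 0% = growth of vehicle-only cultures of the same strain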; settings: S. cerevisiae rad50 strain growth inhibition, active compounds read high
# How it was run: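 A DNA repair-deficient yeast mutant serves as the test organism; compound-induced growth inhibition is calculated against vehicle-treated cells.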
# [6] = NCI Yeast Anticancer Drug Screen. Data for the mec2-1 strain (AID 157); settings: S. cerevisiae mec2-1 strain, active compounds read high
# How it was run: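 Growth inhibition is read against vehicle-treated controls after compound exposure of the mec2-1 yeast strain, which is defective in DNA damage repair or cell cycle control.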
# [7] = NCI Yeast Anticancer Drug Screen. Data for the rad14 strain (AID 159);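 note: 0% = growth of vehicle-treated control cultures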; settings: S. cerevisiae rad14 strain growth inhibition, active compounds read high
# How it was run: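 Vehicle-treated cultures served as the baseline for growth inhibition of a DNA repair-mutant yeast strain exposed to each compound.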
# [8] = NCI Yeast Anticancer Drug Screen. Data for the sgs1 mgt1 strain (AID 161);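 note: 0% = growth of cultures given vehicle only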; settings: S. cerevisiae sgs1 mgt1 strain, active compounds read high
# How it was run: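 Percent growth inhibition was derived by comparing compound-exposed mutant yeast with vehicle-exposed cultures. The strain carries alterations in DNA damage repair.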
# [9] = NCI Yeast Anticancer Drug Screen. Data for the CLN2oe strain (AID 163);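 note: 0% = growth of vehicle-only control cultures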; settings: S. cerevisiae CLN2oe strain, active compounds read high
# How it was run: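 Compound-treated yeast; growth vs vehicle ctrl = % inhibition. Genetically altered strain (cell-cycle control).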
# [10] = NCI Yeast Anticancer Drug Screen. Data for the cln2 rad14 strain (AID 165);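 note: 0% = growth equal to vehicle treated cultures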; settings: S. cerevisiae cln2 rad14 strain, active compounds read high
# How it was run: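 Growth inhibition, relative to vehicle-treated controls, is the read-out. The test organism is a yeast strain with defined genetic alterations, cln2 rad14.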
# [11] = NCI Yeast Anticancer Drug Screen. Data for the bub3 strain (AID 167); settings: S. cerevisiae bub3 mutant strain, active compounds read high
# How it was run: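 Inhibition values come from growth of compound-treated mutant yeast normalised to vehicle-treated controls.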
# [12] = NCI Yeast Anticancer Drug Screen. Data for the wt2 strain (AID 169);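 note: 0% = growth of vehicle-treated yeast cultures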; settings: S. cerevisiae wt2 strain growth inhibition, active compounds read high
# How it was run: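 Compound exposure of yeast; growth compared with vehicle controls; inhibition reported.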
# [13] = NCI Yeast Anticancer Drug Screen. Data for the mlh1 strain (AID 171);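 note: 0% = growth of vehicle-treated control cultures of the same strain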; settings: S. cerevisiae mlh1 strain growth inhibition, active compounds read high
# How it was run: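 Compounds are applied to a genetically altered yeast strain, and its growth is compared with that of vehicle-treated cultures to give percent inhibition.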
# [14] = NCI Yeast Anticancer Drug Screen. Data for the sgs1 strain (AID 173);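 note: 0% = growth of vehicle-only control cultures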; settings: S. cerevisiae sgs1 mutant, active compounds read high
# How it was run: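 Compounds applied to genetically altered yeast; growth compared with vehicle-treated cultures to give % inhibition.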
# [15] = NCI Yeast Anticancer Drug Screen. Data for the mlh1 rad18 strain (AID 175); settings: S. cerevisiae mlh1 rad18 strain growth inhibition, active compounds read high
# How it was run: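 Cells of a genetically altered yeast strain, deficient in DNA damage repair, were treated with compound. Their growth was then compared with that of vehicle-treated cultures to give inhibition.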
# [16] = NCI Yeast Anticancer Drug Screen. Data for the rad18 strain (AID 177); settings: S. cerevisiae rad18 mutant growth inhibition, active compounds read high
# How it was run: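 Compounds are applied to a repair-deficient yeast strain, and growth is compared with that of vehicle-treated cultures to give percent inhibition.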
# [17] = at 5.0 µM (retest, dose inferred, filed as 0.5)
# [18] = at 50.0 µM (retest, dose inferred, filed as 5.0)
structure (smiles),measurement,setting,value
O=C(Cc1ccccc1)NNc1nc(NNC(=O)c2ccncc2)nc(Nc2ccc(Cl)cc2)n1,growth inhibition,[1]; at 1.2 µM,16%
same,growth inhibition,[1]; at 3.7 µM,6%
same,growth inhibition,[1]; at 11.0 µM,16%
same,growth inhibition,[1]; at 33.0 µM,14%
same,growth inhibition,[1]; at 100.0 µM,17%
same,growth inhibition,[2]; at 1.2 µM,-52%
same,growth inhibition,[2]; at 3.7 µM,-3%
same,growth inhibition,[2]; at 11.0 µM,0%
same,growth inhibition,[2]; at 33.0 µM,-1%
same,growth inhibition,[2]; at 100.0 µM,-1%
same,growth inhibition,[3]; at 1.2 µM,1%
same,growth inhibition,[3]; at 3.7 µM,8%
same,growth inhibition,[3]; at 11.0 µM,6%
same,growth inhibition,[3]; at 33.0 µM,3%
same,growth inhibition,[3]; at 100.0 µM,4%
same,growth inhibition,[4]; at 1.2 µM,1%
same,growth inhibition,[4]; at 3.7 µM,3%
same,growth inhibition,[4]; at 11.0 µM,5%
same,growth inhibition,[4]; at 33.0 µM,3%
same,growth inhibition,[4]; at 100.0 µM,-1%
same,growth inhibition,[5]; at 1.2 µM,-1%
same,growth inhibition,[5]; at 3.7 µM,0%
same,growth inhibition,[5]; [17],3%
same,growth inhibition,[5]; at 11.0 µM,0%
same,growth inhibition,[5]; at 33.0 µM,-1%
same,growth inhibition,[5]; [18],38%
same,growth inhibition,[5]; at 50.0 µM,39.2%
same,growth inhibition,[5]; at 100.0 µM,1%
same,growth inhibition,[6]; at 1.2 µM,-3%
same,growth inhibition,[6]; at 3.7 µM,-5%
same,growth inhibition,[6]; [17],6%
same,growth inhibition,[6]; at 11.0 µM,-1%
same,growth inhibition,[6]; at 33.0 µM,4%
same,growth inhibition,[6]; [18],22%
same,growth inhibition,[6]; at 50.0 µM,48.2%
same,growth inhibition,[6]; at 100.0 µM,-3%
same,growth inhibition,[7]; at 1.2 µM,0%
same,growth inhibition,[7]; at 3.7 µM,4%
same,growth inhibition,[7]; at 11.0 µM,3%
same,growth inhibition,[7]; at 33.0 µM,0%
same,growth inhibition,[7]; at 100.0 µM,2%
same,growth inhibition,[8]; [17],1%
same,growth inhibition,[8]; [18],12%
same,growth inhibition,[8]; at 50.0 µM,55.3%
same,growth inhibition,[9]; at 1.2 µM,-14%
same,growth inhibition,[9]; at 3.7 µM,-9%
same,growth inhibition,[9]; at 11.0 µM,-13%
same,growth inhibition,[9]; at 33.0 µM,-20%
same,growth inhibition,[9]; at 100.0 µM,-24%
same,growth inhibition,[10]; [17],-21%
same,growth inhibition,[10]; [18],45%
same,growth inhibition,[10]; at 50.0 µM,10.1%
same,growth inhibition,[11]; at 1.2 µM,-3%
same,growth inhibition,[11]; at 3.7 µM,-5%
same,growth inhibition,[11]; [17],-7%
same,growth inhibition,[11]; at 11.0 µM,-4%
same,growth inhibition,[11]; at 33.0 µM,-6%
same,growth inhibition,[11]; [18],98% (active)
same,growth inhibition,[11]; at 50.0 µM,31.8%
same,growth inhibition,[11]; at 100.0 µM,-7%
same,growth inhibition,[12]; at 1.2 µM,-4%
same,growth inhibition,[12]; at 3.7 µM,2%
same,growth inhibition,[12]; at 11.0 µM,4%
same,growth inhibition,[12]; at 33.0 µM,-1%
same,growth inhibition,[12]; at 100.0 µM,-2%
same,growth inhibition,[13]; at 1.2 µM,-2%
same,growth inhibition,[13]; at 3.7 µM,-1%
same,growth inhibition,[13]; at 11.0 µM,0%
same,growth inhibition,[13]; at 33.0 µM,-2%
same,growth inhibition,[13]; at 100.0 µM,-3%
same,growth inhibition,[14]; at 1.2 µM,3%
same,growth inhibition,[14]; at 3.7 µM,7%
same,growth inhibition,[14]; at 11.0 µM,7%
same,growth inhibition,[14]; at 33.0 µM,6%
same,growth inhibition,[14]; at 100.0 µM,4%
same,growth inhibition,[15]; [17],13%
same,growth inhibition,[15]; [18],14%
same,growth inhibition,[15]; at 50.0 µM,59.9%
same,growth inhibition,[16]; at 1.2 µM,9%
same,growth inhibition,[16]; at 3.7 µM,10%
same,growth inhibition,[16]; at 11.0 µM,19%
same,growth inhibition,[16]; at 33.0 µM,19%
same,growth inhibition,[16]; at 100.0 µM,15%
